Only a selection was taken, and hits are over-represented in it overall.
14-3-3 PPI = alters human 14-3-3 gamma binding to Raf peptide | P61981 | FP, 14-3-3gamma / TMR-pS259-Raf peptide binding | inhibition, % at 40 µM | hit rate 0.19% among 160,000 | AID 422; in the data active = inhibition above about 30%;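 also: 0% = protein plus tracer without compound and 100% = blank with tracer alone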
Target sequence (P61981 whole entry, looked up): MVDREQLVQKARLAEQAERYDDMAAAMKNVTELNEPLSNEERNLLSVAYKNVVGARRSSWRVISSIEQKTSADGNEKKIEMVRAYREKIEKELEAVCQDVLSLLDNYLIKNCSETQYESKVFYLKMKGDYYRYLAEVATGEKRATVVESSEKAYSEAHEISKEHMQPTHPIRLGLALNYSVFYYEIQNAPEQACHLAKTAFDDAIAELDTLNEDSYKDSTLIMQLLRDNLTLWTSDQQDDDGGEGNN
* hit, by the source's call; ! = not confirmed by another sample.

Screening CC(=O)N1CC=C2C(C#N)=C(N)C(C#N)(C#N)[C@H](c3ccoc3)[C@H]2C1 returned 14-3-3 PPI -8.4.
Screening CC1=C(C(=O)OCCc2ccccc2)C(c2ccc([N+](=O)[O-])cc2)C2=C(CCCC2=O)N1 (stereo not drawn) returned 14-3-3 PPI -1.5.
For O=C(Oc1ccc(OC(=O)c2cccnc2)cc1)c1cccnc1 the results were 14-3-3 PPI -28.6.
`Cc1c(C(=O)NCc2ccco2)oc2ccc(S(=O)(=O)N3CCOCC3)cc12` gave 14-3-3 PPI -0.7.
CC(C)Nc1cc2c(NC(C)C)onc2c2c1C(=O)c1ccccc1C2=O was read as 14-3-3 PPI 87.2*.
For Cc1ccc(S(=O)(=O)Nc2cc3c(c4ccccc24)OC2(N4CCOCC4)CCCCC32)cc1 (stereo not drawn) the results were 14-3-3 PPI -21.4.
Screening C=CCc1cccc(C=Nc2cc(Br)ccc2O)c1O returned 14-3-3 PPI 42.5*.
O=C1C2C3C=CC(C2C(=O)N1c1ccccc1)C1C2C(=O)N(c4ccccc4)C(=O)C2C31 (stereo not drawn) was read as 14-3-3 PPI -3.2.
O=C(O)C1Sc2[nH]c(=O)sc2C2c3ccccc3OC(=O)C12 (stereo not drawn) was read as 14-3-3 PPI -33.8.
Screening CC1=NN(C(=O)c2ccc(Cl)cc2)C(O)(c2cccc([N+](=O)[O-])c2)C1 (stereo not drawn) returned 14-3-3 PPI -4.1.
Screening COc1ccc(OC)c(C2NC(=O)NC(C)=C2C(=O)OCCc2ccccc2)c1Br (stereo not drawn) returned 14-3-3 PPI -4.2.
CC(=O)Oc1c(-c2ccccc2)c2nc3ccccc3nc2c2ccccc12 was read as 14-3-3 PPI 33.1*.
O=C(O)c1ccc(NS(=O)(=O)c2cccc([N+](=O)[O-])c2)cc1 was read as 14-3-3 PPI -4.7.
`O=C1c2ccc(N3Cc4ccccc4C3)cc2C(=O)N1c1ccccc1` gave 14-3-3 PPI -10.1.
For Fc1ccc(N2CN(Cc3ccccc3)CNC2=S)cc1 the results were 14-3-3 PPI 4.0.
O=C(NCc1ccc(F)cc1)c1ccc(N2CC3CC(C2)c2cccc(=O)n2C3)c(NC(=O)c2ccc(F)cc2)c1 (stereo not drawn) was read as 14-3-3 PPI -3.1.
COc1ccc2cc(-c3csc(NC(=O)CCC(=O)N4CCCC(C)C4)n3)c(=O)oc2c1 (stereo not drawn) was read as 14-3-3 PPI -5.8.
COc1cc(C=Nc2ccc(O)cc2)ccc1OC(=O)CC1SC(=O)NC1=O (stereo not drawn) was read as 14-3-3 PPI 103.3*.
Screening O=C(COc1ccc(Br)cc1)Nc1cccnc1 returned 14-3-3 PPI -11.0.
Screening CC1CC(C)CN(c2cc(NCCCC(=O)O)c3c4c(onc24)-c2ccccc2C3=O)C1 (stereo not drawn) returned 14-3-3 PPI -12.8.
`CCC(C)C(=O)N1c2c(C)cc(C)cc2C(=C2SC(C(=O)OC)=C(C(=O)OC)S2)C(=S)C1(C)C` (stereo not drawn) gave 14-3-3 PPI 11.6.
Screening Nc1ccc2c3c(cccc13)C(=O)N(c1ccccc1)C2=O returned 14-3-3 PPI 86.8*.
For COc1ccc(C=Nc2ccco2)cc1 the results were 14-3-3 PPI 31.9*.
For O=C(COc1ccc2c(c1)C(=O)CC1(CCCCC1)O2)NCc1ccccn1 the results were 14-3-3 PPI -10.1.
Cc1ccc2c(C)nc(N=C(NC(=O)c3ccccc3)NC(=O)c3ccccc3)nc2c1 was read as 14-3-3 PPI 5.9.
For CCOc1ccc(NC2=CC(=NS(=O)(=O)c3ccc(CC)cc3)c3ccccc3C2=O)cc1 the results were 14-3-3 PPI -7.4.
COc1ccc(N=Cc2cc(Br)ccc2O)c(OC)c1 was read as 14-3-3 PPI -50.4.
CCCn1c(COc2ccc(OC)cc2)nc2ccccc21 was read as 14-3-3 PPI -4.9.
O=C(NC1CCCCC1)C(NS(=O)(=O)c1ccc(Br)s1)c1ccccc1 (stereo not drawn) was read as 14-3-3 PPI -25.5.
Cc1ccc(S(=O)(=O)N2CCCC2C(=O)O)cc1 (stereo not drawn) was read as 14-3-3 PPI 53.0*!.
O=C(NCc1cccs1)c1cc2nc(-c3cccs3)cc(C(F)(F)Cl)n2n1 was read as 14-3-3 PPI -1.2.
O=C1C(=O)N(CCCn2ccnc2)C(c2ccncc2)/C1=C(\O)c1ccc(F)cc1 (stereo not drawn) was read as 14-3-3 PPI -0.1.
`CCc1ccc(NC(=O)c2nn(-c3cccc(OC)c3)c(=O)c3ccccc23)cc1` gave 14-3-3 PPI 6.6.
Screening CN1C(=S)SC(N(O)C(=O)Nc2ccccc2)C1(C)C (stereo not drawn) returned 14-3-3 PPI 42.7*.
CCCSc1nnc2c(n1)OC(C)Nc1ccccc1-2 (stereo not drawn) was read as 14-3-3 PPI -5.5.
For Cc1ccc(C(C)C)c(OCC(=O)Nc2ccc(C)c(C)c2)c1 the results were 14-3-3 PPI -11.4.
Screening COCCCNC(=O)c1cc(Sc2ccc(C)cc2)nc2ccccc12 returned 14-3-3 PPI -10.4.
Screening O=C1c2cccc3c(NCCO)ccc(c23)C(=O)N1CCO returned 14-3-3 PPI 8.5.

Assay outcomes: PubChem BioAssay, Emory University Molecular Libraries Screening Center
